Several values for one entry are separate records, joined by “and”; a condition that tells them apart may be missing. Equal entries are not always repeated. The whole screen tested about 5,500 compounds, of which about 2,000 (36%) were called active. Inconclusive results (about 18%) are left out. No stated cut-off is given here; in the data, active means normalized growth mostly below about 0.91 (no sharp cut-off); inconclusive means no clear call, values can overlap the other calls; inactive means mostly above about 0.92. The list shows a part of the results.
Test: chemical genetic growth profiling, strain panel (AID 1159580);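 further: tested at 20 µM; growth read once vehicle control cultures reached saturation at 30 °C; 1 = growth at the plate median or of vehicle wells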
Conditions: growth OD

Measured: normalized growth

CCCC(C(=O)OCCN(CC)CC)(c1ccccc1)c1ccccc1
inactive: S. cerevisiae deletion strains, locus YJR075W, strain HOC1, stronger effect = lower value 1 and 0.971 | S. cerevisiae deletion strains, locus YKL009W, strain mrt4, stronger effect = lower value 0.982 | S. cerevisiae deletion strains, locus YKL068W, stronger effect = lower value 0.995 | S. cerevisiae deletion strains, locus YKL085W, strain MDH1 (second series), stronger effect = lower value 0.99 | S. cerevisiae deletion strains, locus YKL085W, strain MDH1, stronger effect = lower value 0.99 | S. cerevisiae deletion strains, locus YKL160W, strain elf1, stronger effect = lower value 0.982 | S. cerevisiae deletion strains, locus YKL190W, strain CNB1, stronger effect = lower value 0.995 | S. cerevisiae deletion strains, locus YKR001C, strain vps1, stronger effect = lower value 0.999 | S. cerevisiae deletion strains, locus YKR026C, strain gcn3, stronger effect = lower value 1 | S. cerevisiae deletion strains, locus YKR091W, strain srl3, stronger effect = lower value 1 | S. cerevisiae deletion strains, locus YLL001W, strain dnm1, stronger effect = lower value 0.998 | S. cerevisiae deletion strains, locus YLL026W, stronger effect = lower value 1.01 | S. cerevisiae deletion strains, locus YLL041C, strain sdh2, stronger effect = lower value 1 | S. cerevisiae deletion strains, locus YLR027C, strain aat2, stronger effect = lower value 1 | S. cerevisiae deletion strains, locus YLR039C, strain RIC1, stronger effect = lower value 1.16 | S. cerevisiae deletion strains, locus YLR058C, strain SHM2, stronger effect = lower value 1.01 | S. cerevisiae deletion strains, locus YLR102C, strain apc9, stronger effect = lower value 0.994 | S. cerevisiae deletion strains, locus YLR113W, strain HOG1, stronger effect = lower value 0.966 | S. cerevisiae deletion strains, locus YLR221C, strain rsa3, stronger effect = lower value 0.991 | S. cerevisiae deletion strains, locus YLR258W, strain gsy2, stronger effect = lower value 0.989 | S. cerevisiae deletion strains, locus YLR262C, strain YPT6 (second series), stronger effect = lower value 1.12 | S. cerevisiae deletion strains, locus YLR262C, strain YPT6, stronger effect = lower value 1.25 | S. cerevisiae deletion strains, locus YLR268W, strain sec22, stronger effect = lower value 0.977 | S. cerevisiae deletion strains, locus YLR320W, strain mms22, stronger effect = lower value 0.968 | S. cerevisiae deletion strains, locus YLR330W, strain CHS5, stronger effect = lower value 1.01 | S. cerevisiae deletion strains, locus YLR342W, strain FKS1 (second series), stronger effect = lower value 0.941 | S. cerevisiae deletion strains, locus YLR342W, strain FKS1, stronger effect = lower value 0.999 | S. cerevisiae deletion strains, locus YLR357W, strain rsc2, stronger effect = lower value 0.935 | S. cerevisiae deletion strains, locus YLR370C, strain arc18, stronger effect = lower value 1 | S. cerevisiae deletion strains, locus YLR371W, strain rom2, stronger effect = lower value 0.985 | S. cerevisiae deletion strains, locus YLR384C, strain iki3, stronger effect = lower value 1.01 | S. cerevisiae deletion strains, locus YLR418C, strain cdc73, stronger effect = lower value 0.883 | S. cerevisiae deletion strains, locus YML016C, strain PPZ1, stronger effect = lower value 1.01 | S. cerevisiae deletion strains, locus YML032C, strain rad52, stronger effect = lower value 0.989 | S. cerevisiae deletion strains, locus YML120C, strain ndi1, stronger effect = lower value 0.989 | S. cerevisiae deletion strains, locus YML124C, strain tub3, stronger effect = lower value 0.995 | S. cerevisiae deletion strains, locus YMR058W, strain fet3, stronger effect = lower value 1 | S. cerevisiae deletion strains, locus YMR078C, strain ctf18, stronger effect = lower value 0.99 | S. cerevisiae deletion strains, locus YMR125W, strain sto1, stronger effect = lower value 1.01 | S. cerevisiae deletion strains, locus YMR129W, stronger effect = lower value 0.983 | S. cerevisiae deletion strains, locus YMR205C, strain PFK2, stronger effect = lower value 0.972 | S. cerevisiae deletion strains, locus YMR223W, strain ubp8, stronger effect = lower value 0.967 | S. cerevisiae deletion strains, locus YMR231W, strain pep5, stronger effect = lower value 1.01 | S. cerevisiae deletion strains, locus YMR263W, strain SAP30, stronger effect = lower value 1 | S. cerevisiae deletion strains, locus YMR307W, strain GAS1, stronger effect = lower value 1.03 | S. cerevisiae deletion strains, locus YNL067W, strain RPL9B, stronger effect = lower value 0.996 | S. cerevisiae deletion strains, locus YNL071W, strain lat1, stronger effect = lower value 0.957 | S. cerevisiae deletion strains, locus YNL128W, strain TEP1, stronger effect = lower value 0.992 | S. cerevisiae deletion strains, locus YNL153C, strain GIM3, stronger effect = lower value 1.02 and 1.01 | S. cerevisiae deletion strains, locus YNL183C, strain NPR1, stronger effect = lower value 0.946 | S. cerevisiae deletion strains, locus YNL197C, strain WHI3, stronger effect = lower value 1.01 | S. cerevisiae deletion strains, locus YNL209W, strain ssb2, stronger effect = lower value 1.02 | S. cerevisiae deletion strains, locus YNL224C, strain SQS1, stronger effect = lower value 1.02 | S. cerevisiae deletion strains, locus YNL233W, strain BNI4, stronger effect = lower value 1.01 | S. cerevisiae deletion strains, locus YNL248C, strain rpa49, stronger effect = lower value 0.989 | S. cerevisiae deletion strains, locus YNL250W, strain rad50, stronger effect = lower value 0.981 | S. cerevisiae deletion strains, locus YNL271C, strain bni1, stronger effect = lower value 0.994 | S. cerevisiae deletion strains, locus YNL298W, strain CLA4, stronger effect = lower value 0.989 | S. cerevisiae deletion strains, locus YNL307C, strain MCK1, stronger effect = lower value 0.983 | S. cerevisiae deletion strains, locus YNL322C, strain KRE1 (second series), stronger effect = lower value 1.01 | S. cerevisiae deletion strains, locus YNL322C, strain KRE1, stronger effect = lower value 0.985 | S. cerevisiae deletion strains, locus YNR049C, strain mso1, stronger effect = lower value 1.01 | S. cerevisiae deletion strains, locus YNR052C, strain pop2, stronger effect = lower value 0.986 | S. cerevisiae deletion strains, locus YOL006C, strain TOP1, stronger effect = lower value 1.05 | S. cerevisiae deletion strains, locus YOL012C, strain htz1 0.951 | S. cerevisiae deletion strains, locus YOL147C, strain pex11, stronger effect = lower value 0.995 | S. cerevisiae deletion strains, locus YOR001W, strain rrp6, stronger effect = lower value 0.977 | S. cerevisiae deletion strains, locus YOR061W, strain CKA2, stronger effect = lower value 1.01 | S. cerevisiae deletion strains, locus YOR069W, strain VPS5, stronger effect = lower value 1 | S. cerevisiae deletion strains, locus YOR070C, strain gyp1, stronger effect = lower value 1 | S. cerevisiae deletion strains, locus YOR080W, strain dia2, stronger effect = lower value 0.993 | S. cerevisiae deletion strains, locus YOR083W, strain WHI5 (second series), stronger effect = lower value 0.993 | S. cerevisiae deletion strains, locus YOR083W, strain WHI5, stronger effect = lower value 0.983 | S. cerevisiae deletion strains, locus YOR106W, strain vam3, stronger effect = lower value 0.979 | S. cerevisiae deletion strains, locus YOR136W, strain idh2, stronger effect = lower value 0.993 | S. cerevisiae deletion strains, locus YOR144C, strain elg1, stronger effect = lower value 0.989 | S. cerevisiae deletion strains, locus YOR184W, strain ser1, stronger effect = lower value 0.99 | S. cerevisiae deletion strains, locus YOR231W, strain MKK1, stronger effect = lower value 0.98 | S. cerevisiae deletion strains, locus YOR265W, strain rbl2, stronger effect = lower value 1.01 | S. cerevisiae deletion strains, locus YOR270C, strain vph1, stronger effect = lower value 0.942 | S. cerevisiae deletion strains, locus YOR290C, strain snf2, stronger effect = lower value 0.998 | S. cerevisiae deletion strains, locus YOR316C, strain cot1, stronger effect = lower value 1 | S. cerevisiae deletion strains, locus YPL051W, strain arl3, stronger effect = lower value 0.972 | S. cerevisiae deletion strains, locus YPL055C, strain LGE1, stronger effect = lower value 1.01 | S. cerevisiae deletion strains, locus YPL078C, strain atp4, stronger effect = lower value 0.998 | S. cerevisiae deletion strains, locus YPL106C, strain sse1, stronger effect = lower value 1.02 | S. cerevisiae deletion strains, locus YPL240C, strain hsp82, stronger effect = lower value 0.998 | S. cerevisiae deletion strains, locus YPL241C, strain CIN2, stronger effect = lower value 1 | S. cerevisiae deletion strains, locus YPL256C, strain CLN2, stronger effect = lower value 0.994 | S. cerevisiae deletion strains, locus YPR119W, strain clb2, stronger effect = lower value 0.996 | S. cerevisiae deletion strains, locus YPR141C, strain kar3, stronger effect = lower value 0.996 | S. cerevisiae deletion strains, locus YPR163C, strain tif3, stronger effect = lower value 0.995 | S. cerevisiae deletion strains, locus YPR167C, strain met16, stronger effect = lower value 0.993 | S. cerevisiae deletion strains, strain wtn01, stronger effect = lower value 0.974 | S. cerevisiae strains, strain wild type, stronger effect = lower value 1.01

— PubChem BioAssay AID1159580 (chemical genetic matrix, 2015)
